We go through eight molecules from PubChem BioAssay (NCI).

Among the test systems are SK-MEL-2 melanoma; EKVX NSCLC; SN12C renal; UO-31 renal; TK-10 renal; ACHN renal; A498 renal; CCRF-CEM leukemia; MOLT-4 leukemia; SR leukemia; RPMI-8226 leukemia; OVCAR-8 ovarian; OVCAR-5 ovarian; OVCAR-4 ovarian; SK-OV-3 ovarian; IGROV1 ovarian; OVCAR-3 ovarian; HS 578T breast; NCI/ADR-RES ovarian.
Assay in all cases: NCI-60 one-dose screen, 48 h (100 = growth as untreated, 0 = no growth, -100 = all killed)
Conditions in all cases: 10 µM unless noted

SMILES strings stand for the structures. The panel holds about 83,000 compounds, 20% with a hit somewhere; the sample as a whole holds those more often.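 Cell lines were cultured in 96-well plates, exposed to a single compound concentration, and assessed for percent growth 48 hours later.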 A number with no mark means an inactive call. Calls of active or inactive are those of the source. Rule for the calls: active = growth percent below 10; inactive = the rest.

Take `OCc1cnccc1NC12CC3CC(CC(C3)C1)C2`: the growth in the experiment with SK-MEL-2 melanoma is 95.1%; with EKVX NSCLC it was 103%; with SN12C renal, 105%; in the experiment on UO-31 renal it was 90.1%; in the experiment on TK-10 renal, 99.1%; in the experiment on ACHN renal it was 101%. The growth with A498 renal was 94.7%; with CCRF-CEM leukemia, 95.9%; in the experiment with MOLT-4 leukemia it was 88.8%; with SR leukemia, 98.9%; in the experiment with RPMI-8226 leukemia, 96.8%; with OVCAR-8 ovarian, 93.8%. Moreover, the growth in the experiment on OVCAR-5 ovarian was 107%; in the experiment on OVCAR-4 ovarian, 101%; with SK-OV-3 ovarian, 100%; with IGROV1 ovarian it was 102%; with OVCAR-3 ovarian it was 103%; in the experiment on HS 578T breast, 103%. Further, in the experiment with NCI/ADR-RES ovarian, the growth is 98.8%.

For the molecule `O=C(Cn1c2ccccc2c2ccncc21)N/N=C/c1c[nH]c2ccccc12`, the growth with SK-MEL-2 melanoma was 95.3%; with EKVX NSCLC it was 91.2%; with SN12C renal it was 38.8%; in the experiment with UO-31 renal it was 103%; in the experiment on TK-10 renal, 113%; in the experiment with ACHN renal it was 77.7%. Moreover, the growth with A498 renal was 104%; in the experiment on CCRF-CEM leukemia, 43.8%; with MOLT-4 leukemia it was 53.4%; in the experiment on SR leukemia, 40.6%; in the experiment with RPMI-8226 leukemia, -27.7% (active); in the experiment on OVCAR-8 ovarian, 40.9%. Also, the growth is 107% in the experiment on OVCAR-5 ovarian; -60% (active) in the experiment on OVCAR-4 ovarian; 107% in the experiment with SK-OV-3 ovarian; 89.2% in the experiment with IGROV1 ovarian; 18.3% in the experiment with OVCAR-3 ovarian; 53.2% in the experiment with HS 578T breast. In addition, the growth in the experiment with NCI/ADR-RES ovarian is 94.6%.

As for `COc1ccc(OC)c(NCC(=O)n2nc(/C=C\c3ccc(O)c(OC)c3)cc2/C=C\c2ccc(O)c(OC)c2)c1`, the growth is 0.648% (active) in the experiment with SK-MEL-2 melanoma; 28.7% with EKVX NSCLC; 21.5% in the experiment with SN12C renal; 5.1% (active) with UO-31 renal; 16.4% in the experiment with TK-10 renal; 18.6% with ACHN renal. Besides, the growth in the experiment on A498 renal is 34.1%; in the experiment on CCRF-CEM leukemia it was 5.46% (active); with MOLT-4 leukemia it was 7.73% (active); in the experiment on SR leukemia, 0.623% (active); with RPMI-8226 leukemia, -8.66% (active); with OVCAR-8 ovarian it was 7.25% (active). For the same molecule, the growth in the experiment on OVCAR-5 ovarian was 25.3%; in the experiment on OVCAR-4 ovarian it was 39.2%; in the experiment on SK-OV-3 ovarian it was -3.5% (active); with IGROV1 ovarian, 11.6%; in the experiment with OVCAR-3 ovarian, 12%; with HS 578T breast, 22.2%.

Regarding `C=C1C(=O)O[C@H]2[C@H]1CC/C(COC(=O)c1ccc(Cl)nc1)=C\CC[C@@]1(C)O[C@@H]21`, the growth was 40.4% with SK-MEL-2 melanoma; 10.2% in the experiment with EKVX NSCLC; 12.9% with SN12C renal; -39% (active) in the experiment with UO-31 renal; -8.78% (active) in the experiment on TK-10 renal; -20.6% (active) in the experiment with ACHN renal. For the same molecule, the growth is 87.2% in the experiment with A498 renal; -32.1% (active) in the experiment with CCRF-CEM leukemia; -28.6% (active) in the experiment with MOLT-4 leukemia; -13.2% (active) in the experiment on SR leukemia; -30% (active) in the experiment on RPMI-8226 leukemia; -8.23% (active) with OVCAR-8 ovarian. The growth in the experiment on OVCAR-5 ovarian was 27.2%; in the experiment with OVCAR-4 ovarian it was 27.9%; in the experiment on SK-OV-3 ovarian, 99.3%; in the experiment with IGROV1 ovarian it was 13.1%; in the experiment with OVCAR-3 ovarian, -42.1% (active); in the experiment on HS 578T breast, 61.2%. Further, in the experiment on NCI/ADR-RES ovarian, the growth is 42.1%.

Turning to `CC(=O)c1cc2c(N)c(C(=O)Nc3cccc(Cl)c3)sc2nc1C`, the growth in the experiment on SK-MEL-2 melanoma is 39%; in the experiment on EKVX NSCLC, 76.5%; in the experiment on SN12C renal, 92.6%; with UO-31 renal, 78.7%; with TK-10 renal, 90.4%; with ACHN renal it was 93%. The growth with A498 renal was 37.4%; in the experiment with CCRF-CEM leukemia, 92.8%; with MOLT-4 leukemia, 73.4%; with SR leukemia, 66.1%; with RPMI-8226 leukemia, 76.7%; in the experiment with OVCAR-8 ovarian, 83.5%. Also, the growth in the experiment with OVCAR-5 ovarian is 113%; in the experiment with OVCAR-4 ovarian it was 84.3%; with SK-OV-3 ovarian, 51.3%; with IGROV1 ovarian, 92.3%; with OVCAR-3 ovarian, 92.8%; with HS 578T breast, 83.2%. Further, in the experiment with NCI/ADR-RES ovarian, the growth was 79.5%.

With `Fc1cccc(F)c1C#Cc1ccc2cccnc2c1`, the growth in the experiment with SK-MEL-2 melanoma is 84.4%; with EKVX NSCLC, 68.6%; in the experiment with SN12C renal, 88.3%; in the experiment on UO-31 renal, 53.5%; in the experiment with TK-10 renal, 88.4%; in the experiment with ACHN renal, 88.5%. In addition, the growth is 99.7% in the experiment with A498 renal; 83.7% with CCRF-CEM leukemia; 71.6% with MOLT-4 leukemia; 75.4% with SR leukemia; 70.2% with RPMI-8226 leukemia; 87.3% in the experiment with OVCAR-8 ovarian. Further, the growth in the experiment with OVCAR-5 ovarian is 136%; in the experiment with OVCAR-4 ovarian, 75.1%; in the experiment on SK-OV-3 ovarian, 95.7%; with IGROV1 ovarian it was 56.3%; in the experiment on OVCAR-3 ovarian, 83.5%; with HS 578T breast, 91.6%. Also, in the experiment with NCI/ADR-RES ovarian, the growth is 90.8%.

Regarding `CCOC(=O)C1CSC(C)(C(=O)OCC)N1` (stereo unspecified), the growth is 99.4% in the experiment with SK-MEL-2 melanoma; 94.7% with EKVX NSCLC; 104% in the experiment with SN12C renal; 95.6% in the experiment with UO-31 renal; 91.9% in the experiment on TK-10 renal; 110% in the experiment on ACHN renal. For the same molecule, the growth is 118% in the experiment with A498 renal; 103% with CCRF-CEM leukemia; 92.8% with MOLT-4 leukemia; 97.3% with SR leukemia; 96.3% in the experiment on RPMI-8226 leukemia; 110% with OVCAR-8 ovarian. Besides, the growth in the experiment with OVCAR-5 ovarian was 98.2%; with OVCAR-4 ovarian, 109%; in the experiment on SK-OV-3 ovarian, 91.7%; with IGROV1 ovarian, 104%; with OVCAR-3 ovarian it was 100%; in the experiment with HS 578T breast it was 112%. The growth in the experiment with NCI/ADR-RES ovarian is 101%.

Regarding `CN1C(=O)C2(SCC(C(=O)NCC(=O)OC(C)(C)C)N2C(=O)C2CCCCC2)c2ccccc21` (stereo unspecified), the growth with SK-MEL-2 melanoma is 86.9%; in the experiment on EKVX NSCLC it was 96.6%; in the experiment with SN12C renal, 99.2%; in the experiment on UO-31 renal, 84%; with TK-10 renal, 103%; in the experiment on ACHN renal it was 99.8%. Also, the growth in the experiment with A498 renal was 83.5%; in the experiment on CCRF-CEM leukemia, 96.3%; in the experiment on MOLT-4 leukemia, 92.6%; in the experiment on SR leukemia, 110%; in the experiment with RPMI-8226 leukemia, 90.5%; in the experiment with OVCAR-8 ovarian, 96%. Further, the growth in the experiment on OVCAR-5 ovarian was 104%; with OVCAR-4 ovarian it was 100%; in the experiment with SK-OV-3 ovarian, 99.8%; in the experiment on IGROV1 ovarian, 101%; with OVCAR-3 ovarian it was 107%; in the experiment on HS 578T breast it was 97.5%. Moreover, the growth in the experiment with NCI/ADR-RES ovarian is 97.7%.
